# From PubChem BioAssay
# Lassa entry inh: inhibitors of Lassa virus binding or cell entry | Potency, µM (titrated, usually from 37.9 µM), inactives show top-dose activity change, negative = inhibition, most hits filed as inhibitors | Lassa virus pseudotype entry inhibition, cell reporter | 1.2% of 300,000 active; calls by dose curve; tested in HEK293 cells; further: potency means the concentration at half of the fitted maximal effect; on the % scale 0 is the no-effect control and ±100 the full control effect; nearly all actives have a fitted effect of over 50% in size
# FMDV inh: antivirals against foot and mouth disease virus. AID 1159524. Potency, µM (highest dose often 57.9 µM), inactives show at the highest dose activity change, negative = inhibition, usual class: inhibitors. 1.2% of 410,000 active. FMDV antiviral cell-based qHTS; calls by dose curve; tested in HEK293T cells; further: read-out not given here; potency means the concentration at half of the fitted maximal effect; on the % scale 0 is the no-effect control and ±100 the full control effect; nearly all actives have a fitted effect of over 45% in size
# MARV entry inh: blocks Marburg virus binding to or entry into cells | Potency, µM (titrated, usually from 37.8 µM), without a hit: top-dose activity change, negative = inhibition, usual class: inhibitors | 1.8% of 300,000 active | Marburg virus pseudotyped entry inhibition, cell reporter; calls by dose curve; tested in HEK293 cells; further: potency means the concentration at half of the fitted maximal effect; on the % scale 0 is the no-effect control and ±100 the full control effect
# SARS PLP yeast: blocks SARS-CoV papain-like protease in a yeast assay | S. cerevisiae expressing SARS-CoV PLpro, growth rescue | Potency, µM (doses to about 32.9 µM), for the others: top-dose activity, positive = growth rescue, hits mostly activators | 0.19% of 330,000 active; calls by dose curve; further: potency means the concentration at half of the fitted maximal effect; 0% is about no effect; nearly all actives have a fitted effect of over 55% in size
# HCMV inh: blocks human cytomegalovirus replication | activity change, negative = inhibition, % at 57.5 µM | HFF cells, HCMV-luciferase reporter, 72 h; hits give low values | 4.5% of 410,000 active; in the data active means activity change below about -60%; inconclusive means no clear call, values can overlap the other calls; inactive means above about -39%; further: on the % scale 0 is the no-effect control and ±100 the full control effect
#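 HFF cells seeded 16 h at 37C, treated with compounds, infected with luciferase-reporter HCMV at MOI 1 PFU/cell; luciferase read at 72 h post infection, normalized to buffer-only and Salinomycin controls.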
# HCV inh: blocks hepatitis C virus | Huh7.5.1 HCVcc-Cre infection, luciferase reporter, 44 h | 3.4% of 340,000 active | Potency, µM (series often up to 41.8 µM), without a hit: top-dose activity change, negative = inhibition, hits mostly inhibitors; active means well fitted inhibition curve with a large enough effect; inconclusive means small, poorly fitted or top-dose-only effect, or another doubt; inactive means no such curve, though single readings can be large or run the other way; further: potency means the concentration at half of the fitted maximal effect; on the % scale 0 is the no-effect control and ±100 the full control effect
#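 Reporter virus HCVcc-Cre (~0.5 moi) infects cells exposed to compound; seeding density 1,000 cells/well with 4 h settling beforehand. Luminescence, 15 sec read, taken 44 h post-infection following a 15 min RT substrate incubation.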
# Starred values were filed as active, the others as inactive; ? = inconclusive; · = no result shown; + = active, no number; [ ] = dose if it differs, or a comment. The list is not random: actives were taken first. Their share in the collection is about 8%.
SMILES,Lassa entry inh,FMDV inh,MARV entry inh,SARS PLP yeast,HCMV inh,HCV inh
CCc1ccc2[nH]c(=O)c(CN(Cc3ccccc3)C(=O)Nc3ccccc3OC)cc2c1,-20%,-17%,?,-3%,?,2.5µM*
COc1ccccc1CNC(=O)c1nn(C)c2c1CS(=O)(=O)c1ccccc1-2,-24%[46.1 µM],-10%,-7%[46.1 µM],1%,+,-13%
CCCCNC(=O)Nc1ccc([C@@](O)(C(=O)OCC)C(F)(F)F)cc1,·,·,-1%,·,·,·
CC(C)Oc1ccc(CNC(=O)C(C)n2ccc3cc(S(=O)(=O)N4CCCCCC4)ccc32)cc1 (stereo not given),-22%[46.1 µM],15%,·,·,7,·
COC(=O)c1cc(=O)n(Cc2ccc3c(c2)OCO3)c(=Nc2ccc(F)cc2)s1,·,13µM*,0%,-2%,26,?
COc1ccc(C(=O)NCCS(=O)(=O)N2CCN(C(=O)c3ccco3)CC2)cc1,7%,-15%,-1%[46.1 µM],-1%,5,-2%
O=C(Nc1ccc2nc(-c3ccc(Br)o3)[nH]c2c1)c1ccco1,?,-15%,?,-5%,11,-20%
CCc1ccc(-c2nc(CN3CCC(C(=O)NCc4ccccc4OC)CC3)c(C)o2)cc1,?,?,?,0%,-38,10µM*
Cc1cccc(-c2noc(-c3ccccc3OCC(=O)Nc3ccccc3[N+](=O)[O-])n2)c1,14%[46.1 µM],-7%,-25%[46.1 µM],·,6,·
COc1cc2cc(C(c3nnnn3C3CCCC3)N3CCCCC3)c(=O)[nH]c2cc1OC (stereo not given),?,13%,-9%,4%,13,-4%
Cc1ccc(-c2cc(C(F)F)n3ncc(C(=O)Nc4c(C)nn(Cc5c(Cl)cccc5Cl)c4C)c3n2)cc1,?,-19%,2%[46.1 µM],1%,-77*,-15%
COc1cc(-c2cc(C(=O)Nc3ccncc3)c3ccccc3n2)cc(OC)c1OC,·,?,·,-1%,-4,?
CC(Sc1nnnn1-c1ccc(O)cc1)C(=O)NNC(=O)c1ccc(F)cc1 (stereo not given),-7%,-7%,-13%,0%,0,7.1µM*
Cn1c(SCC(=O)N2CCN(c3ccccc3)CC2)nnc1-c1c[nH]c2ccccc12,·,18µM*,·,-3%,-80*,?
CCCSc1nsc(NC(=O)CCC)n1,?,3%,?,-2%,-103*,-6%
O=C(NCC1CCCN(Cc2ccccc2F)C1)c1cccc(C(F)(F)F)c1 (stereo not given),-10%,-25%,?,0%,?,11µM*
O=C(CCl)Nc1sccc1C(=O)c1ccccc1,9%,20µM*,9%[46.1 µM],·,-14,2%
O=C(CSc1nc2ccc([N+](=O)[O-])cc2[nH]1)NC1CCCCC1,4%,?,?,-7%,-39,-22%
c1ccc(-c2ccc(C3=Nn4c(Cn5nnc6ccccc65)nnc4SC3)cc2)cc1,11µM*,?,?,3%,-27,-65%
O=C1c2ccc3c4c(ccc(c24)C(=O)N1c1cccc(O)c1)C(=O)N(c1cccc(O)c1)C3=O,·,?,-1%,2%,-88*,5µM*
COC(=O)C1=C(C)N(CC2CC2)C(=O)NC1c1ccccc1 (stereo not given),·,·,-5%[14.2 µM],·,·,·
CCC(=O)NCc1nc2ccccc2n1Cc1ccccc1F,-9%,15%,2%,10%,-99*,-5%
Cc1cc(C(=O)N/N=C/c2ccc[nH]2)no1,28%,12%,2%,-27%,-20,?
O=C(NCc1cccnc1)/C(=C\c1ccc(-c2cccc(Cl)c2)o1)S(=O)(=O)c1ccccc1,?,18µM*,?,?,-103*,?
c1ccc(CNc2nc(-c3ccc4c(c3)OCO4)nc3ccccc23)cc1,·,15%,·,·,·,·
SMILES,Lassa entry inh,FMDV inh,MARV entry inh,SARS PLP yeast,HCMV inh,HCV inh
CCOc1ccc2nc(N3C(=O)CNC3=S)sc2c1,?,-55%,?,-3%,-106*,5%
Cn1c(CNc2cccc(C(F)(F)F)c2)n[nH]c1=S,4%,0%,1%,1%,-1,8%
CNC(=S)N/N=C/c1cn(Cc2ccc(F)cc2)c2ccccc12,?,?,?,16%,23,32µM*
CCOc1ccc(OCC)c(NC(=O)c2cc(-c3cccs3)nc3ccccc23)c1,3%[46.1 µM],-4%,16%[46.1 µM],·,-3,·
Cc1cccc(NC(=O)CSc2nc(C)c(CC(=O)c3ccc(Br)cc3)c(C)c2C#N)c1C,1%,0%,?,7%,-79*,0%
COc1cc(-c2cc(C(=O)NCc3ccco3)c3ccccc3n2)cc(OC)c1OC,-24%,-19%,?,5%,48,?
CCCS(=O)(=O)N1CCN=C1SCc1cccnc1,-4%,10%,16%[46.1 µM],1%,-62*,5%
O=C1Nc2cc(C(=O)N3CCOCC3)ccc2S/C1=C\c1ccccc1,·,-14%,·,16%,?,8%
O=C(Nc1cccc(S(=O)(=O)N2CCCCC2)c1)C1COc2ccccc2O1 (stereo not given),·,-22%,·,-7%,-10,10µM*
CC(C)C(NC(=O)CN(c1ccc2c(c1)OCCO2)S(=O)(=O)c1ccccc1)C(C)C,20%[46.1 µM],-3%,?,·,-61*,18%
COc1cccc(C(=O)c2cn(CC(=O)NCc3ccccc3)c3nc(C)ccc3c2=O)c1,-1%[46.1 µM],23%,·,·,-25,·
COc1cc(Nc2ncc3c(n2)CCN(Cc2cc(F)cc(F)c2)C3)cc(OC)c1,?,-25%,·,·,?,·
CN1C[C@@H]2[C@@H]3C(=O)N(Cc4ccccc4)C(=O)[C@@H]3[C@](Cc3ccccc3)(C1=O)N2C(=O)c1ccccc1,·,58%,·,·,-32,19%
CCc1ccc(C(=O)c2cn(CC(=O)Nc3ccc4c(c3)OCCO4)c3ccc(CC)cc3c2=O)cc1,10%[46.1 µM],-16%,25%[46.1 µM],·,1,·
O=C(Nc1nc2c(F)c(F)c(F)cc2s1)c1ccco1,-21%[46.1 µM],18%,?,-7%,73,2%
CC1CCc2nc3ncn(Cc4cccc(F)c4)c(=O)c3cc2C1 (stereo not given),-5%[46.1 µM],24%,·,·,42,·
